# In PubChem BioAssay (NCI):
# About 83,000 compounds went through this panel and 20% of them were active in at least one assay; those are over-represented in the sample as a whole.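 Single-concentration screen, 48 h exposure, 96-well plates. Endpoint: percent growth. Below 10 = active.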 Values without a mark were called inactive. Calls of active or inactive are those of the source.
# How the values were obtained:
# Assay in all cases: NCI-60 one-dose screen, 48 h (100 = growth as untreated, 0 = no growth, -100 = all killed)
# Conditions in all cases: 10 µM unless noted
# T-47D breast = system: T-47D breast
# BT-549 breast = system: BT-549 breast
# MDA-MB-435 melanoma = system: MDA-MB-435 melanoma
# SW-620 colon = system: SW-620 colon
# MCF7 breast = system: MCF7 breast
# HCT-116 colon = system: HCT-116 colon
# KM12 colon = system: KM12 colon
# HCC-2998 colon = system: HCC-2998 colon
Structure (SMILES),growth (T-47D breast),growth (BT-549 breast),growth (MDA-MB-435 melanoma),growth (SW-620 colon),growth (MCF7 breast),growth (HCT-116 colon),growth (KM12 colon),growth (HCC-2998 colon)
Cc1ccc(NC(=O)Cn2c(Br)nc3c2c(=O)n(C)c(=O)n3C)cc1,-10.5% (active),0.261% (active),54.2%,30%,13.2%,-21.5% (active),63.8%,
O=C1/C(=C/c2ccccc2F)CN(C(=O)C(Cl)Cl)C/C1=C\c1ccccc1F,-7.38% (active),-46.5% (active),-56.8% (active),-76.9% (active),-49% (active),-90.3% (active),-51.7% (active),
COc1cc(OC)cc(-c2ccc(-c3ccc(C(=N)N)o3)o2)c1,49.3%,85.8%,-27.5% (active),2.04% (active),8.92% (active),-8.08% (active),17.6%,-36.8% (active)
CCN(CC)c1ccc(CNc2cc(C)nc3ccccc23)cc1,39%,71.6%,65.7%,76.9%,39.2%,52.1%,71.9%,42.1%
Cc1c(CC(=S)N2CCOCC2)nnn1-c1cccc(C(F)(F)F)c1,103%,112%,103%,99.9%,104%,102%,105%,119%
COc1ccc(-c2n[nH]c(=O)c3nc(NC(=S)Nc4ccc(Oc5ccccc5)cc4)sc23)cc1,81.9%,108%,97.3%,96.8%,96.8%,91.1%,93.8%,
COc1ccc(CCN2C(=O)/C(=C/c3ccc(C4Oc5ccccc5C5CC(c6ccccc6)=NN54)cc3)SC2=S)cc1 (configuration not stated),103%,101%,,100%,97.3%,104%,,104%
COc1ccc(N2CCC(=S)NC2=S)cc1,102%,105%,,104%,94.6%,104%,101%,104%
COC1=C(C)C(=O)N2[C@@H]1[C@H](c1ccccc1)OC21C=CC(=O)C=C1,17.6%,-34.1% (active),,-36% (active),7.61% (active),-51% (active),52.8%,35.7%
Cc1cn(-c2cc(NC(=O)c3cncc(C#Cc4c(N)ncc5ccc(F)cc45)c3)cc(C(F)(F)F)c2)cn1,65.8%,86.4%,,33.3%,31.5%,19.4%,14.1%,77.4%
COc1cc(C2C(C(=O)OCc3ccccc3)=C(C)NC(C)=C2C(=O)OCc2ccccc2)cc(OC)c1OC,11.9%,34%,,40.3%,10.4%,17.1%,19.4%,52%
C=C1C(=O)O[C@H]2[C@H]1CC/C(CNC(=O)c1c[nH]c3ccc(F)cc13)=C\CC[C@@]1(C)O[C@@H]21,-39.6% (active),13%,,-48.9% (active),-26.3% (active),-49.1% (active),,-79.3% (active)
COc1cccc(CNc2c3ccccc3nc3ccccc23)c1,45.9%,68.7%,43%,25.5%,14.6%,9.89% (active),35.9%,
Cc1ccc(CNc2c3ccccc3nc3ccccc23)cc1,25.1%,71.3%,,20.2%,9.04% (active),12%,23.4%,-2.62% (active)
CC1=CCC(OC(=O)C(C)(C)CC(O)(C(C)O)C(O)C2(C)C=CC(Cc3ccc(C(C)C)cc3)(C(C)C)CC2)(C(C)C)CC1 (configuration not stated),98.9%,109%,,92.6%,102%,93.7%,105%,103%
Cc1ccc(/C=C/C(=O)c2ccc(-n3cc(CN4CCN(c5cc6c(cc5F)c(=O)c(C(=O)O)cn6C5CC5)CC4)nn3)cc2)cc1,86.7%,73.7%,,98.4%,59.2%,8.04% (active),84.1%,92.4%
COc1ccc(C(=O)/C=C/c2ccc(N3CCCCC3)cc2)cc1OC,76.6%,87.4%,103%,102%,90.4%,82.7%,98.9%,

Structure (SMILES),growth (T-47D breast),growth (BT-549 breast),growth (MDA-MB-435 melanoma),growth (SW-620 colon),growth (MCF7 breast),growth (HCT-116 colon),growth (KM12 colon),growth (HCC-2998 colon)
CCOC(=O)CC1CSC(Nc2ccccc2)=N1 (configuration not stated),87.9%,114%,,108%,89.7%,107%,99%,102%
[2H]C([2H])([2H])Oc1ccc(F)cc1/C=C/C(=O)/C=C(/C=C/c1cc(F)ccc1OC([2H])([2H])[2H])OB(F)F,54.2%,87.7%,70.8%,45.1%,37%,43.2%,101%,
COc1ccc2nc(Cl)c(/C=C3\CC(c4ccccc4)=NN(c4ccccc4)C3=O)cc2c1,73.1%,43.3%,,88.7%,82%,54.1%,90.3%,85%
Cc1ccc(/C=C(\C#N)n2nnc3cc(F)c(F)cc32)cc1,-10.3% (active),-18.4% (active),-35.4% (active),9.9% (active),12.6%,-76.6% (active),8% (active),
CCN1C(=O)N(CC)C2C1NN=c1s/c(=C3\C(=O)N(CCC(C)C)c4ccccc43)c(=O)n12 (configuration not stated),80.2%,11.6%,,31.7%,14.9%,10.6%,17.6%,11.6%
CCOC(=O)c1c(C)nc2ccccc2c1/C=C/c1cccs1,17.4%,77.4%,,91.9%,39.5%,61.3%,,79.4%
C#CCNC(=O)[C@]1(C)CCC[C@@]2(C)[C@H]1CC=C1C=C(C(C)C)CC[C@@H]12,85.2%,100%,,109%,85.6%,107%,100%,100%
N#C/C(=C\C=C\c1ccc(-c2cc(Cl)ccc2Cl)o1)c1nc2ccccc2s1,84.8%,104%,,98.1%,83.3%,96.6%,106%,102%
Nc1nc(N)c(N=Nc2ccccc2)c(-c2ccccc2)n1,10.2%,47%,,86.3%,19.4%,69.7%,33.4%,76.4%
Fc1ccc(Cn2cc(CSc3nc4ccccc4o3)nn2)cc1,85.3%,103%,102%,101%,93.8%,92.3%,97.6%,
O=c1nc(-c2ccccc2)c2cc(-c3ccc(C(F)(F)F)nc3)ccc2[nH]1,95.3%,99.3%,,101%,86.8%,92.4%,,105%
Cc1ccc(/C=C/C(=O)Nc2ncc(Cc3ccc(F)cc3)s2)o1,58.5%,68.9%,,24.6%,14%,33.5%,21%,48.8%
C#CCO[C@H]1CC(CC#C)(CC#C)C(=O)[C@@H]2[C@H]1[C@H]1C[C@@H]3[C@@]4(C)CCC[C@@](C)(C(=O)OC)[C@@H]4CC[C@@]23C=C1C(C)C,84%,101%,,95.9%,96.1%,96.1%,63.1%,103%
O=C1/C=C/[C@@H](O)[C@@H]2C[C@@H](O)C[C@H]2/C=C/CCC[C@@H](O)CCO1,116%,109%,87.9%,106%,95.1%,111%,77.1%,
Nc1nc2c(c3ncccc13)C(c1cccc(Cl)c1)Cc1ncccc1-2 (configuration not stated),30.1%,38.7%,,23.1%,17.2%,24.4%,19.4%,34.4%
Cn1c(=O)c2[nH]c(SCC(=O)Nc3ccc(C(=O)/C=C/c4ccccc4Cl)cc3)nc2n(C)c1=O,92.4%,83.3%,,95.8%,69.4%,58.5%,97.9%,106%
O=C(O)/C=C/C(=O)Nc1cccc(Cn2nnc3cc(Cl)c(Cl)cc32)c1,93.2%,80.1%,,96.3%,89%,96.9%,109%,112%
